Assay outcomes as filed in PubChem.
Most compounds without a hit are left out; they make up all but 3.5% or so of the library.
MITF inh: MITF inhibitors, primary screen, biochemical, AlphaScreen, human; inhibition, % at 2.6 µM; AlphaScreen MITF homodimerization, bead proximity signal; 650,000 compounds, 0.91% hits; Microphthalmia-associated transcription factor (Homo sapiens), O75030; in the data active means inhibition above about 50%
Target sequence (O75030 whole entry, looked up): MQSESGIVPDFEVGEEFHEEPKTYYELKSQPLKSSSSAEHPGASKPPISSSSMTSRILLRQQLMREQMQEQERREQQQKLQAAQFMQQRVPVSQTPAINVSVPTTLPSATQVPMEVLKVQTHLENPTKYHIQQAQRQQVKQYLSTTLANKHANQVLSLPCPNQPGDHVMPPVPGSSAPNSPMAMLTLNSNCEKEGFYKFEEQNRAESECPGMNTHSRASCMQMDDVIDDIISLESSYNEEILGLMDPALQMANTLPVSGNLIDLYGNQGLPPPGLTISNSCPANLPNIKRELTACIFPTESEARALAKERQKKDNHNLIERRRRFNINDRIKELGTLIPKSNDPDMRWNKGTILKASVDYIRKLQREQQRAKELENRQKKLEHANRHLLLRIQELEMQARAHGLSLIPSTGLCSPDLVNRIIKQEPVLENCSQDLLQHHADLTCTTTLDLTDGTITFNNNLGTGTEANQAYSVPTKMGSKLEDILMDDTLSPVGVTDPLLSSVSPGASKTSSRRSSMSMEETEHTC
TEAD-YAP inh: TEAD-YAP interaction inhibition, primary screen, TEAD-YAP interaction inhibitor project, luminescence, HEK-TIYL cells; TEAD-Gal4/YAP UAS-luciferase luminescence; inhibition, % at 9.12 µM; 640,000 compounds, 1.4% hits; AID 1259422, 2018; in the data active means inhibition above about 32%
GPR151 activ: activators of human GPR151, primary screen, cell-based, PathHunter beta-arrestin, luminescence | G-protein coupled receptor 151 (Homo sapiens), Q8TDV0 | PathHunter beta-arrestin GPR151 cells | activation, % at 11.2 µM | 650,000 compounds, 1% hits; in the data active means activation above about 4.9%
FBW7 act: FBW7 E3 ligase activators, primary screen, biochemical, AlphaScreen, human; AlphaScreen FBW7–phospho-cyclin E peptide binding, activator screen; 650,000 compounds, 0.13% hits; AID 1259310, 2017; normalized activity (activation), % at 26.1 µM; in the data active means normalized activity above about 1.9%;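 further: purified mutant Fbw7 with reduced substrate affinity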
Large screens that a line does not name were inactive.

CC1CC(C)CN(c2c(-c3ccc4c(c3)OCC(=O)N4)c(=O)c2=O)C1 (stereo not given)	none
CC(=O)C1=C(c2ccc(C3CCCCC3)cc2)N(C(C)=O)n2c(C)nnc2S1	TEAD-YAP inh 41
CCN1/C(=C/c2ccc3cc(OC)ccc3[n+]2CC)Sc2ccc(Cl)cc21	TEAD-YAP inh 77.1
CCC1CCc2c(sc3nc[nH]c(=O)c23)C1 (stereo not given)	none
CCCCC(C(=O)O)N1C(=O)/C(=C\c2ccc(C)o2)SC1=S (stereo not given)	none
COc1ccccc1C(=O)N1CCN2C(=O)[C@H](C)N(C)C(=O)[C@H]2C1	none
O=C1NC(=O)N(c2cccc(Cl)c2)C(=O)/C1=C/c1ccc([N+](=O)[O-])o1	MITF inh 75
CCOc1ccc2nc(N3CCCC(C(=O)Nc4ccc(NC(C)=O)cc4)C3)sc2c1 (stereo not given)	none
Oc1ccccc1CNCc1ccccn1	MITF inh 76
NC(=O)C1CCN(C(=O)CCCn2sc3ccccc3c2=O)CC1	none
CC(C)(C)c1ccc(OCC(=O)Nc2nccs2)c(Br)c1	TEAD-YAP inh 90.8
Cc1onc(-c2ccccc2)c1C(=O)N1CCN(c2ccc([N+](=O)[O-])cc2Cl)CC1	none
CCOc1ccc(C(=O)CSCCC(=O)O)cc1	TEAD-YAP inh 35
Nc1cccc(-c2ccc(C(=O)NCc3ccccc3)s2)c1	none
O=C(c1cc(-c2cccc(O)c2)on1)N1CCOCC1	TEAD-YAP inh 64.7
Cc1ccnc(NC(=O)CSc2nnc3c4ccccc4n(CCc4ccccc4)c3n2)c1	TEAD-YAP inh 35.5
CC#CC(=O)NCC1Cc2cccc(-c3ncccn3)c2O1 (stereo not given)	none
O=C(O)CCCN1C(=O)/C(=C/c2c(F)cccc2Cl)SC1=S	TEAD-YAP inh 60
CCOc1ccc(C(=O)CCNCCC(=O)O)cc1	none
C=CCc1ccc(OCCNC2CCCC2)c(OC)c1	none
CC1CCc2c(sc3nc(CN4CCOCC4)nc(Sc4nccn4C)c23)C1 (stereo not given)	none
COc1ccc(Nc2nc(N)c3ccccc3n2)cc1	TEAD-YAP inh 73
c1cc(-c2ccnc(Nc3ccc(-n4cnc(-c5ccncc5)n4)cc3)n2)cc(N2CCOCC2)c1	none
Clc1ccc(COc2ccccc2C2N(c3ccccc3)N=C(c3ccccc3)N2c2ccccc2)cc1 (stereo not given)	TEAD-YAP inh 85.1
O=C(NC(C(=O)NC1=NCCS1)C12CC3CC(CC(C3)C1)C2)c1ccc(F)cc1 (stereo not given)	none
Cc1ccc(C(=O)N/C(=C\c2ccc3c(c2)OCO3)C(=O)Nc2ccccc2Cl)cc1C	none
Cc1ccc(-c2ncn(-c3ccc(Nc4ncc5ccc(-c6cn[nH]c6C)cc5n4)cc3)n2)cn1	TEAD-YAP inh 43
COc1ccccc1N1CCN(C(=O)c2nc(SC)ncc2Cl)CC1	TEAD-YAP inh 49
Cc1ccc(-c2nc(CSCC(=O)N3CCN(C(=O)c4ccco4)CC3)c(C)o2)cc1	none
CCOC(=O)c1cnc2c(OC)cccc2c1Nc1ccc(OC)cc1OC	TEAD-YAP inh 53
c1ccc(Nc2nc(N3CCCCC3)c3ccccc3n2)cc1	TEAD-YAP inh 42
CC(=O)c1ccc(OCC(=O)NC(C)c2cnn(-c3ccccc3C)c2C)cc1 (stereo not given)	TEAD-YAP inh 34.4
Cn1nc(CC(=O)Nc2c(F)cccc2F)c2ccccc2c1=O	TEAD-YAP inh 41
CC(=O)c1cccc(Nc2nc(-c3ccc(C(C)(C)C)cc3)nc3ccccc23)c1	TEAD-YAP inh 59
NC(=O)c1ccc(-c2nc(N)c3ncn(-c4ccsc4)c3n2)cc1	TEAD-YAP inh 58.4
O=C(Nc1ccc(Oc2ccccc2)cc1)c1ccc(F)c(S(=O)(=O)NCCc2ccccc2)c1	TEAD-YAP inh 39.9
CCN(c1ccc(C)c(C)c1)S(=O)(=O)c1ccc2c(c1)oc(=O)n2C	none
CCOC(=O)c1c(C)oc2ccc(OC(=O)c3ccccc3C)cc12	none
O=C(CN(c1ccccc1)S(=O)(=O)c1ccc(F)cc1)N1CCCCCC1	none
CSC(Nc1ccc(Br)cc1)=C(C#N)C#N	TEAD-YAP inh 38
CCOC(=O)c1c(-c2ccc(OC)cc2)csc1NC(=O)CCCC(=O)O	none
CCOc1ccc(CN2CCc3nnc(CNC(=O)C4CCCN(C)C4)n3CC2)cc1 (stereo not given)	none
O=C(NNC(=O)C1c2ccccc2Oc2ccccc21)Nc1ccc2c(c1)OCO2	TEAD-YAP inh 61
CCCN1C(=O)/C(=C/c2ccc(OC)cc2)SC1=S	none
COc1cccc(/C=N/Nc2ncc(C)c(=O)[nH]2)c1O	MITF inh 85.9, TEAD-YAP inh 87.2
Cc1ccc(OC(=O)c2ccc(Cl)cc2Cl)c(-n2nc3ccccc3n2)c1	none
COc1ccccc1-c1nnc2sc(-c3cc4ccccc4o3)nn12	TEAD-YAP inh 53
FC(F)(F)c1cccc(CNc2ncnc3nc(-c4ccccc4)[nH]c23)c1	none
CN(C(=O)COC(=O)c1ccc(Cl)c(N)c1)c1ccccc1	none
COc1cccc(C(=O)Nn2c(-c3ccc(C(C)(C)C)cc3)nc3ccccc3c2=O)c1	TEAD-YAP inh 41.5
COc1cc2c(cc1OC)C(c1cccs1)N(C(=O)c1cccnc1)CC2 (stereo not given)	TEAD-YAP inh 46
CCC1CN(CCNC(=O)c2cccc(N3CCCC3=O)c2)Cc2cc(OC)ccc2O1 (stereo not given)	none
CCCCOc1ccc(-c2nn(-c3ccccc3)cc2/C=c2\sc3nc(=O)c(Cc4ccccc4)nn3c2=O)cc1C	MITF inh 75.9
CN(C)c1cccc(Nc2ccnc3c(-c4ccsc4)cnn23)c1	none
Cc1cc(N(C)C)nc(NCCNC(=O)C(C)(C)Oc2ccc(Cl)cc2)n1	TEAD-YAP inh 32
Cc1ccn2cc(-c3ccccc3)nc2c1	TEAD-YAP inh 77
O=C(O)c1cc2c3c(c1)C(c1ccccc1)(c1ccccc1)CCN3CCC2(c1ccccc1)c1ccccc1	none
CCOc1cc(C(Nc2cc(C)ccn2)c2ccc3cccnc3c2O)ccc1O (stereo not given)	MITF inh 68.7
CCn1c(/C=C/c2ccc(OC)cc2)nc2ccccc21	TEAD-YAP inh 72
CCOC(=O)C1=C(C)N=c2s/c(=C/c3ccc(-c4ccc(Cl)c(C(=O)O)c4)o3)c(=O)n2C1c1cccs1 (stereo not given)	none
CCS(=O)(=O)N1CCN(Cc2cccc(C)c2)CC1	none
